High-throughput results (PubChem)
Rows were chosen to be rich in hits. Some 7.2% of all compounds tested hit in one or more screens of this group.
A1 inh = caspase 3/7 activation in MEF A1-2A-BIM cells, primary screen, A1 inhibitor project, cell-based, luminescence, HTS; Caspase-Glo 3/7 luminescence, 3 h; percent of clofoctol response, vehicle zero; AID 2462, 2010; hit rate 0.066% among 330,000; caspase activation, % (test concentration not listed);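 active = over half of replicate activation scores above 10%, or exactly half above 10 with the replicate mean above 10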
ALR inh = inhibitors of human ALR sulfhydryl oxidase, primary screen, biochemical, H2O2 detection, HRP-luminol luminescence, single point; inhibition, % (test concentration not listed); hit rate 3.8% among 290,000; FAD-linked sulfhydryl oxidase ALR (Homo sapiens), P55789; purified ALR, DTT oxidation;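 active = mean replicate inhibition above about 79%, with every replicate also reaching it, limit read from the data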
AHR activator = AHR activators, primary screen, cell-based, luminescence, luciferase reporter, human; AHR-responsive luciferase reporter cells; activation, % at 5 µM; hit rate 2.5% among 320,000; AID 2796, 2010; in the data active = activation above about 47%;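 note: 0% = vehicle wells and 100% = reference agonist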
Mot1-301 SUMO = yeast Mot1-301 growth rescue at high temperature, primary screen, SUMOylation pathway inhibitor project, S. cerevisiae, ATP luminescence, 38.5C; hit rate 1% among 320,000; S. cerevisiae Mot1-301 growth rescue; percent above DMSO median, 100 means doubled; growth rescue, % at 18.8 µM;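 active = every valid replicate shows activation above 250% relative to neutral control wells; inactive = the rest, any valid replicate at or below 250%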;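 note: OY570 slx delta 5 strain wells were the positive control but not used for scaling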
VLA-4 inh = inhibition in human VLA-4 binding assay, primary screen, VLA-4 allosteric modulator project, MLPCN library, flow cytometry, VLA-4 expressing cells. ligand binding flow cytometry. inhibition, % (about 7 µM as worked out from the volumes in the protocol). hit rate 0.2% among 330,000. AID 2557, 2010; in the data active = inhibition above about 50%
Efflux pump mplx = inhibitors of Candida efflux pumps in yeast, primary screen, S. cerevisiae, Nile Red, multiplex; inhibition, % at 10 µM; S. cerevisiae Candida pump triplex; hit rate 0.44% among 330,000; AID 485275, 2010;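 active = plate passing quality check with inhibition over a set limit, or well fluorescence over plate mean plus 4 SD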;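 note: Nile Red retained in pooled yeast measured as flow cytometry median fluorescence; 0% = buffer negative control and 100% = Enniatin B positive control; higher means more Nile Red kept so more efflux inhibition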
Yeast cmpd fluor = compound fluorescence in yeast efflux pump counter-screen; fluorescence ratio to DMSO, % at 10 µM; S. cerevisiae AD/pABC3, flow cytometry; hit rate 4% among 1,700; shares compounds with Efflux pump mplx; AID 588517;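 active = fluorescence ratio to DMSO above its plate's cutoff, the plate mean ratio plus 5 SD, cut at about 210% in these data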;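 note: unstained yeast with no Nile Red so the signal is compound autofluorescence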
Mdr1 pump inh = inhibitors of Candida albicans Mdr1 efflux, confirmation, flow cytometry, singleplex, Cherry Pick1 set | shares compounds with Efflux pump mplx | S. cerevisiae AD/CaMDR1, Nile Red efflux | inhibition, % at 10 µM | hit rate 1% among 1,700; in the data active = inhibition above about 26%;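 note: 0% = DMSO vehicle and 100% = reference inhibitor; higher means more Nile Red retained so more efflux inhibition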
Cdr2 pump inh = inhibitors of Candida albicans Cdr2 efflux pump, confirmation, S. cerevisiae AD/CaCDR2, flow cytometry, cherry pick 1, singleplex; shares compounds with Efflux pump mplx; Nile Red retention; Nile Red retention ratio vs DMSO, % at 10 µM; hit rate 4% among 1,700; AID 588520, 2011; in the data active = Nile Red retention ratio vs DMSO above about 190%;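 note: higher ratio means more blocking of Cdr2 efflux of the dye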
CaCdr1 efflux inh = inhibitors of Candida albicans Cdr1 efflux pump, confirmation, S. cerevisiae AD/CaCDR1, flow cytometry, cherry pick 1, singleplex; shares compounds with Efflux pump mplx; Nile Red efflux; hit rate 1% among 1,700; inhibition, % at 10 µM;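 active = inhibition above the screen-wide mean plus twice its standard deviation, cut at about 32% in these data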
The depositor's hits bear a star.

For CC(=O)Nc1cccc(NS(=O)(=O)Cc2ccc(Cl)cc2)c1 the results were A1 inh 0, ALR inh -5, AHR activator 0, Mot1-301 SUMO -1, VLA-4 inh 1 and Efflux pump mplx 0.
`CCc1ccc(NC(=O)C(NS(=O)(=O)c2ccc3c(c2)CCN3C(C)=O)C(C)C)cc1` (centres undefined) gave A1 inh 0, ALR inh -6, AHR activator -2, Mot1-301 SUMO 9, VLA-4 inh 3, Efflux pump mplx 1.6*, Yeast cmpd fluor 105, Mdr1 pump inh 0, Cdr2 pump inh 89 and CaCdr1 efflux inh 0.
CCOc1cccc(N(C(=O)CCC(=O)Nc2cc(C)on2)C(C(=O)NC(C)(C)C)c2ccc(OC)cc2)c1 (centres undefined) was read as A1 inh 0, ALR inh -2, AHR activator 3, Mot1-301 SUMO 28, VLA-4 inh -1, Efflux pump mplx 0.5*, Yeast cmpd fluor 110, Mdr1 pump inh 0, Cdr2 pump inh 120 and CaCdr1 efflux inh 0.
`C[C@H](CO)N1C[C@H](C)[C@@H](CN(C)Cc2ccc(Cl)c(Cl)c2)Oc2c(NS(=O)(=O)c3ccc(F)cc3)cccc2C1=O` gave A1 inh 0, ALR inh 3, AHR activator 2, Mot1-301 SUMO 14, VLA-4 inh -11 and Efflux pump mplx 1.
For Nc1nc(F)nc2c1ncn2[C@@H]1O[C@H](CO)[C@@H](O)[C@@H]1O the results were A1 inh 0, ALR inh -15, AHR activator -2, Mot1-301 SUMO -19, VLA-4 inh 19 and Efflux pump mplx 0.
Screening O=C(CSc1nc2ccccc2c(=O)n1-c1ccc(F)cc1F)Nc1ccc(N2CCOCC2)cc1 returned A1 inh 1, ALR inh -1, AHR activator 29, Mot1-301 SUMO -1, VLA-4 inh -2, Efflux pump mplx 19*, Yeast cmpd fluor 104, Mdr1 pump inh 0, Cdr2 pump inh 123 and CaCdr1 efflux inh 0.
COc1ccc(C(C(=O)NC(C)(C)C)N(CC2CCCO2)C(=O)CCC(=O)Nc2cc(C)on2)cc1 (centres undefined) was read as A1 inh 1, ALR inh 4, AHR activator 0, Mot1-301 SUMO 25, VLA-4 inh -6, Efflux pump mplx 0.8*, Yeast cmpd fluor 100, Mdr1 pump inh 0, Cdr2 pump inh 98 and CaCdr1 efflux inh 0.
O=C(CCS(=O)(=O)c1ccc(F)cc1)Nc1nc(-c2ccccn2)cs1 was read as A1 inh 2, ALR inh 1, AHR activator 7, Mot1-301 SUMO 13, VLA-4 inh 0 and Efflux pump mplx 0.
`CCn1c(=O)c2sccc2n(Cc2cc(C(=O)OC)ccc2OC)c1=O` gave A1 inh 1, ALR inh 8, AHR activator 1, Mot1-301 SUMO -5, VLA-4 inh 8 and Efflux pump mplx 0.
`CC1CCc2c(sc3nc(CN4CCOCC4)nc(N4CCc5ccccc5C4)c23)C1` (centres undefined) gave A1 inh 0, ALR inh -3, AHR activator 4, Mot1-301 SUMO -27, VLA-4 inh -13, Efflux pump mplx 20*, Yeast cmpd fluor 91, Mdr1 pump inh 0, Cdr2 pump inh 116 and CaCdr1 efflux inh 0.
